Source: PubChem (Sanford-Burnham Center for Chemical Genomics)
TROY signal inh: inhibitors of TROY-dependent NF-kB signaling | Q293 LMP1-TROYcd NF-kB luciferase reporter, 4 h | inhibition, % at 10 µM | 0.98% of 360,000 active;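 active means compounds whose plate-normalised and pattern-corrected inhibition of the luciferase reporter signal at the single screening dose is 50% or more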
KKLEB tox: CF airway cell cytotoxicity counter-screen | 0.36% of 360,000 active | KKLEB CF airway cells viability, ATPlite luminescence, overnight; active compounds read low; cells stimulated with P. aeruginosa culture filtrate | activity change (cytotoxicity), % at 5 µM | AID 602141;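 active means corrected activity change at or below -50% at 5 µM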
CF NFkB inh: cystic fibrosis NF-kB activation inhibition | inhibition, % at 5 µM | 0.86% of 360,000 active | KKLEB NF-kB-GFP reporter, PAF-induced, GFP fluorescence overnight;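 active means at least 50% inhibition at 5 µM, scaled per plate between neutral and stimulator controls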;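 further: PAF is a Pseudomonas aeruginosa culture filtrate used as stimulus; plate controls were PAF-stimulated DMSO wells for no effect and unstimulated DMSO wells for full effect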
HIF-2a inh: inhibitors of HIF-2a | 786-0 RCC cells HIF-2a reporter, luciferase luminescence, overnight | inhibition, % at 18.8 µM | 0.72% of 360,000 active;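 active means inhibition of the luminescence signal of 40% or more relative to plate controls, in a single-dose primary screen at 18.75 µM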
Peg3 prom inh: inhibitors of Peg3 promoter; HeLa PEG-Prom luciferase reporter, luminescence, overnight; inhibition, % at 20 µM; 1.7% of 360,000 active; AID 588405;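 active means inhibition of at least 50% at 20 µM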
TWEAK Fn14 block: TWEAK-Fn14 signaling inhibition. TWEAK-stimulated Fn14 reporter cells, luciferase luminescence, 8 h. inhibition, % at 10 µM. 2% of 360,000 active. AID 1159606; in the data active means inhibition above about 50%
The depositor's hits bear a star; . = not tested or not shown. A selection: hits, their analogues and other compounds. The true share with any hit is near 4%.

SMILES	TROY signal inh	KKLEB tox	CF NFkB inh	HIF-2a inh	Peg3 prom inh	TWEAK Fn14 block
CC[C@@H](C)[C@H](NC(=O)Cc1c(C)c2cc3c(C)c(C)oc3c(C)c2oc1=O)C(=O)O	8	0	8	8	4	-1
CCOC(=O)C1CCCN(C(=O)Cn2cccc2C(=O)c2ccccc2)C1 (centres undefined)	30	-10	13	-5	-39	99*
CCCC(C(=O)NC(C)(C)C)N(CC1CCCO1)C(=O)CNS(=O)(=O)c1ccc(F)cc1 (centres undefined)	-5	-3	3	12	-8	85*
COc1ccc(NC(=O)NC(=O)c2ccccc2)cc1	-14	0	4	-243	-230	6
CCOC(=O)c1ccc(NC(=O)c2nc[nH]c2C(=O)NCCCCNC(=O)c2[nH]cnc2C(=O)Nc2ccc(C(=O)OCC)cc2)cc1	0	-36	45	1	97*	19
C=CCN1C(=O)NC(c2ccc(OC)cc2)(C(F)(F)F)S/C1=C(\C#N)c1nnc(N2CCOCC2)n1-c1ccccc1 (centres undefined)	-7	-13	5	25	16	50*
O=C(c1cc(COc2c(F)cccc2F)on1)N1CCC(c2ccccc2Cl)C1 (centres undefined)	-30	-15	3	-151	-152	-28
COc1ccccc1NC(=O)Nc1nc(C(N)Cc2ccccc2)cs1 (centres undefined)	-1	3	4	-6	60*	-8
COCCCNc1nc(CC(C)C)nc2c1nnn2Cc1ccccc1	-4	-5	15	8	16	6
O=c1c(C=NCc2cccnc2)c(C(F)(F)F)[nH]n1-c1nc2ccccc2s1	48	-1	3	-20	-70	77*
O=C(Nc1ccccc1N1CCCCC1)c1ccc(Cl)c([N+](=O)[O-])c1	-11	0	-2	17	101*	-18
O=C(C[C@H]1CC[C@@H](NC(=O)Cc2cccnc2)[C@@H](CO)O1)NCc1ccc2c(c1)OCO2	.	.	.	16	.	.
CN(C)c1ccc(N=Nc2ccc(S(N)(=O)=O)cc2)cc1	-21	7	-14	-246	-235	15
COc1ccc(-c2cc(C(=O)N/N=C(\C)c3cccnc3)c3ccccc3n2)c(OC)c1	12	10	7	16	8	-7
O=C(OCN1C(=O)C(=O)c2ccccc21)c1ccc(Cl)cc1	-20	5	-13	19	2	9
CCN=c1scc(C)n1/N=C/c1cc(Br)c(O)c(Br)c1	53*	6	2	-38	-21	10
OCCN(CCO)CC(O)COc1ccc(C23CC4CC(CC(C4)C2)C3)cc1 (centres undefined)	47	-10	20	89*	24	77*
c1cncc(Nc2c3ccccc3nc3ccccc23)c1	-19	-9	-46	29	28	-35
CCN(CC)C(=O)[C@H]1C[C@H](CC(=O)NCc2cccc(C(F)(F)F)c2)C(=O)N2CCc3c([nH]c4cc(-c5ccco5)ccc34)[C@]12C	0	5	36	-27	85*	30
COc1ccc([N+](=O)[O-])cc1NC(=O)C(C)OC(=O)CSC(C)C(=O)Nc1cc(C)on1 (centres undefined)	0	8	-23	-9	-40	-11
Cn1c(=O)c2c(nc(NCc3ccc4c(c3)OCO4)n2Cc2ccc(F)cc2)n(C)c1=O	34	-6	3	18	56*	19
Nc1nonc1-n1nnc(C(=O)N/N=C/c2ccccn2)c1CNc1ccccc1	-7	1	0	8	22	-18
CN1CCN(c2ccc(-c3cc(NC=O)c4ncc(-c5ccc(F)c(Cl)c5)n4c3)cc2)CC1	51*	-12	-9	-143	96*	-24
Brc1ccc(-c2noc(-c3ccccn3)n2)o1	-4	6	-11	-144	-113	43
NC(=O)CN1CCN(CCN2C(=O)c3cccc4cccc(c34)C2=O)CC1	-32	0	-15	-16	-15	4
COCC(=O)N1C[C@H](C)[C@H](OC)CN(C)C(=O)c2cc(NC(=O)Nc3cccc(F)c3)ccc2OC[C@@H]1C	.	.	.	-1	.	.
C=CCN=C1S/C(=C\N(C)C)C(=O)N1S(=O)(=O)c1ccc(C)cc1	8	-5	-14	13	19	-5
COc1cccc(CNC(=O)CCCc2cn(C)c3ccccc23)c1	-10	-5	9	7	5	1
COc1ccc(C(=O)c2ccc(N3CCN(C(=O)c4ccc(F)cc4)CC3)c(F)c2)cc1Br	44	10	10	7	26	61*
